An excerpt weighted towards active compounds, which were near 12% of everything screened.
Lmaj promast: Leishmania major promastigote growth inhibition. inhibition, % at 10 µM. Leishmania major promastigotes, resazurin fluorescence viability. 200,000 tested, 9% active; in the data active = inhibition above about 50%;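 note: promastigotes grown with compound for 44 hours at 28 °C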
Cl transport mod: modulators of human KCC2 chloride dependent transport | Q9H2X9 | KCC2 cells, thallium flux FluoZin-2 fluorescence | B-score of Tl+ flux slope (higher = more flux/activation; lower = inhibition) at 10 µM | 190,000 tested, 2.2% active | AID 1456;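 active = thallium flux slope and its plate-corrected score both differing from the plate sample mean at a set confidence after two filtering rounds, in either direction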;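 note: slope of fluorescence scaled to starting intensity during 10 to 20 s after thallium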
ROMK mod: human ROMK K+ channel modulation, primary screen; Tet-inducible ROMK, thallium flux fluorescence; actives lie on both sides; B-score at 10 µM; 130,000 tested, 2% active;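 active = signal ratio slope over the read window, or its plate-corrected B-score, at least 3 SD from the plate mean, either direction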;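 note: B-score of the F/F0 ratio slope over 7 to 12 s after thallium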
Target sequence (P48048 whole entry, looked up): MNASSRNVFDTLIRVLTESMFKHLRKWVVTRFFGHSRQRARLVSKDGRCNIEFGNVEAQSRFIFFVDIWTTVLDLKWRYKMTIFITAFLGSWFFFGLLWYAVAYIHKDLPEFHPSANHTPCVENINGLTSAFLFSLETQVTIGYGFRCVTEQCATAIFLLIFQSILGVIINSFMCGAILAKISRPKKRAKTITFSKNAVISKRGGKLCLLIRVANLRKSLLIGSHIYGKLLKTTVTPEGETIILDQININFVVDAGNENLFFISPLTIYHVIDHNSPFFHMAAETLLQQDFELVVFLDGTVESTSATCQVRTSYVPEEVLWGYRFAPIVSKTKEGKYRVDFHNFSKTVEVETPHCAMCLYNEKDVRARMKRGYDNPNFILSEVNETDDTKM
Insulin prom inh: TRM-6 insulin promoter activity inhibition; TRM-6 cells (human fetal islet line), insulin promoter-eGFP reporter, imaging; reporter expression induced with tamoxifen; inhibition, % at 2 µM; 130,000 tested, 0.9% active;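 active = inhibition above the mean plus 3 SD, with well images judged a real hit on visual review, cut at about 60% in these data, passing the limit was not always enough; inconclusive = inhibition over the cutoff but images rejected on review; inactive = inhibition not above the cutoff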
WT yeast gro inh: growth inhibition of WT yeast, mitochondrial fusion screen; mitochondrial fusion phenotypic screen, WT strain; inhibition, % at 10 µM; 190,000 tested, 2.1% active; AID 1362; in the data active = inhibition above about 58%; tested in S. cerevisiae
Insulin prom up: MIN6 insulin promoter up-regulation. MIN6 insulin promoter-GFP reporter, high-content imaging; hits give high values. z-score at 5 µM. AID 1625. 190,000 tested, 0.3% active;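 active = z-score above 3 at 5 µM with at least 500 cells counted in the well; inconclusive = wells under 500 cells, flagged as cytotoxic or low count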
The depositor's hits bear a star; ? = inconclusive; · = no result given.

SMILES	Lmaj promast	Cl transport mod	ROMK mod	Insulin prom inh	WT yeast gro inh	Insulin prom up
Cc1ccc(Oc2nnc(-c3cccs3)c3ccccc23)cc1	-5	0.45	0.17	81*	-8	0.43
CCOC(=O)c1c(C)n(-c2ccc(C)cc2)c2ccc(OCC(O)CN3CCN(C)CC3)cc12 (stereo not given)	100*	0.42	-0.71	-107	92*	-1.9
COc1ccccc1CNC(=O)Nc1cccs1	-3	0.92	·	2	6	0.55
Cc1nn(-c2ccc3ccccc3c2)c(=O)c2ccccc12	-1	-1.8	-0.0098	·	3	·
Cc1n[nH]c(C)c1S(=O)(=O)N1CCOCC1	-3	·	-0.99	-19	0	-0.05
COc1cccc(NC(=O)CN(C)CC(=O)NC(C)c2ccccc2)c1 (stereo not given)	·	1.1	·	·	·	0.04
Cc1ccc(NC(=O)C(C)c2ccc([N+](=O)[O-])cc2)cc1Cl (stereo not given)	56*	0.0015	·	·	54	-0.79
Cc1ccc(-n2c(=O)cc(N3CC(C)CC(C)C3)[nH]c2=O)cc1 (stereo not given)	-6	0.64	·	73*	-41	-0.03
Cc1c(NC(=O)/C(=C\c2ccccc2)NC(=O)c2ccccc2)c(=O)n(-c2ccccc2)n1C	-3	0.74	·	17	19	·
Cc1c(C#N)c(NC(=O)CCl)n(Cc2ccccc2)c1C	90*	0.16	0.61	33	-24	-1.2
N#CC(C(=O)OC1CCCCC1)c1nc2ccccc2nc1N1CCCCC1 (stereo not given)	54*	-0.36	-0.69	·	17	0.05
Cc1ccc2cc(CN(CCCN(C)C)C(=S)NCc3ccccc3)c(=O)[nH]c2c1C	95*	0.27	-2.7	·	-16	0.08
Cc1cccc(Cn2c(Cc3ccccc3)nc3ccccc32)c1	92*	-2.6	-0.8	5	72*	1.3
Cn1c(-c2cccc(Br)c2)cnc1NCc1cccnc1	97*	·	-0.88	33	8	-0.31
COc1cc2c(cc1NC(=O)COc1ccccc1OC)oc1ccccc12	-3	·	·	-3	2	0.36
O=S(=O)(c1ccc(Cl)cc1)N1CCC(N2CCOCC2)CC1	91*	0.66	-0.031	·	-6	0.94
CC(CCc1ccccc1)NC(=O)CN1CCc2ccccc2C1 (stereo not given)	12	-1.5	-1.8	·	11	0.09
CC(C)CCN(C)C1CCN(S(=O)(=O)c2ccc(F)cc2)CC1	95*	0.77	·	·	18	0.14
O=C(CCCCl)NC(=S)Nc1cc(C(F)(F)F)ccc1N1CCOCC1	-2	0.046	·	2	8	0
Cc1nn(C)c(C)c1S(=O)(=O)N1CCC(C(=O)NCCC2=CCCCC2)CC1	4	·	·	·	27	-2.2
COc1cc(OC)cc(C(=O)Nc2nc3ccccc3[nH]2)c1	64*	-0.079	1.8	-9	20	·
CCOC(=O)N1CCN(C(=O)c2cn(CC)c3ccc(S(=O)(=O)N4CCCC4)cc3c2=O)CC1	-1	0.85	1.1	39	0	0.36
Cc1ccc(C(=O)NCCN2C3=NC[C@H](C(C)C)N3C[C@H]2Cc2ccc(O)cc2)cc1Br	5	-0.18	·	·	-3	-0.29
CC(=O)Nc1ccc(C(=O)NNS(=O)(=O)c2ccc(C)cc2)cc1	-7	1.2	-0.015	·	20	0.21
C/C(=N\NS(=O)(=O)c1ccc(C)cc1)c1ccc(C)o1	-6	0.33	-0.77	42	-5	-0.67
SMILES	Lmaj promast	Cl transport mod	ROMK mod	Insulin prom inh	WT yeast gro inh	Insulin prom up
O=C(Nc1nc(-c2ccccn2)cs1)c1ccc(Br)s1	100*	39*	·	14	60*	-0.47
COc1ccc(-n2c(SCC(=O)Nc3ccc4c(c3)OCO4)nc3ccccc3c2=O)cc1	24	0.89	·	·	-3	-1.7
O=C(Cn1c(=O)sc2ccccc21)Nc1ccc(S(=O)(=O)N2CCCC2)cc1	80*	-0.58	·	9	-10	1.1
Cc1nnc2sc(-c3ccccn3)nn12	-3	-0.067	1.1	0	-10	0.32
CN1CCN(c2ccc(Cl)cc2NC(=O)c2ccc(S(=O)(=O)N3CCCCCC3)cc2)CC1	88*	0.26	·	-36	6	-1.5
CC1C(c2ccccc2)N(C)C(c2ccccc2)CC1(O)c1ccc(F)cc1 (stereo not given)	49	-0.87	0.63	·	69*	-2.3
Cc1ccc(C(NC(=O)/C=C\c2ccc3c(c2)OCO3)C(=O)Nc2ccc3c(c2)OCO3)cc1 (stereo not given)	100*	0.037	-1.6	38	14	0.44
N#C/C(=C\c1cn(Cc2ccccc2)c2ccccc12)C(=O)NCc1ccco1	51*	-0.073	-0.046	-3	5	1.2
Cc1ccc(OCc2nnc(SCC(=O)Nc3ccc4c(c3)OCCO4)n2Cc2ccco2)cc1	96*	-1.8	·	-6	5	-0.19
COc1cc2nc(N(C)CCCNC(=O)C3CCCO3)nc(N)c2cc1OC (stereo not given)	·	-0.31	·	·	-4	0.05
CN(Cc1ccccc1)C(=O)c1c[nH]c2ccc(S(=O)(=O)N3CCOCC3)cc2c1=O	-6	0.14	0.24	14	-7	0.66
COc1ccccc1CNC(=O)C1CCN(S(=O)(=O)c2c(C)noc2C)CC1	100*	0.56	0.13	13	-20	-0.27

Screening data: PubChem, several laboratories
